Assay outcomes deposited in PubChem BioAssay by National Center for Advancing Translational Sciences (NCATS).
SW480 rerep – inducers of DNA re-replication in SW480 colon cancer cells | 1.8% of 340,000 active | AID 624297 | SW480 DNA re-replication, Hoechst DNA content imaging, 48 h | Potency, µM (titrated, usually from 46.1 µM), usual class: activators; further: nearly all actives have a fitted effect of over 55% in size
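Compounds, transferred as 23 nL by pin tool, were incubated with cells for 48 hr; DNA content per nucleus was then quantified by Hoechst staining and fluorescence plate imaging.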
BCR signal inh – chronic active BCR signaling inhibition. ABC-DLBCL IkBa-CBG/CBR reporter, luminescence ratio, 4 h. AID 493014. 0.05% of 340,000 active. Potency, µM (series often up to 46.1 µM), most hits filed as inhibitors; active means well fitted inhibition curve with a large enough effect in the signal ratio, with a control signal flat, not every such curve was filed as active; inconclusive means small, poorly fitted or top-dose-only effect, or effect the other way, or a change in a side signal; the % refers to the signal ratio
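TMD8 human ABC-DLBCL cells with doxycycline-inducible IκBα–green luciferase fusion and unfused red luciferase, in 0.5% FBS medium; compounds up to 46 uM, 4 h at 37C. Green/red luminescence ratio, filter-overlap corrected, fitted to concentration-response curves.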
RORg inh – blocks mouse ROR gamma transcriptional activity; P51450; 5.4% of 310,000 active; Drosophila S2 Gal4-RORgamma UAS-luciferase reporter, 20 h; Potency, µM (top dose mostly 53.6 µM), usual class: inhibitors; further: nearly all actives have a fitted effect of over 60% in size
Target sequence (P51450 whole entry, looked up, the tested form may be a part): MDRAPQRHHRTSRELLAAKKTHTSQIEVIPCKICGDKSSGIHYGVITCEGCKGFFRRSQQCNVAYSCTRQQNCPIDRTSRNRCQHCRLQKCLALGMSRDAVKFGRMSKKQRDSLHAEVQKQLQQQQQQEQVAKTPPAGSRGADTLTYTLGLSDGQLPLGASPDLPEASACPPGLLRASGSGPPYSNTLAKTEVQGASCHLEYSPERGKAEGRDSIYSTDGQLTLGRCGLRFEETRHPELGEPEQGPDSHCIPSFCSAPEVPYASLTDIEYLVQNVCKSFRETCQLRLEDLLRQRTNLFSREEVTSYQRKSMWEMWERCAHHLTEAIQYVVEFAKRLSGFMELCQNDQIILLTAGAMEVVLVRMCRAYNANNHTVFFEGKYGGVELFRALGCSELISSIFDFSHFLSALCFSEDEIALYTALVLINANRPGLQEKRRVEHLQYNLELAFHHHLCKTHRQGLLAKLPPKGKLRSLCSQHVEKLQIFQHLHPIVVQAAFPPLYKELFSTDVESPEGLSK
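Luminescence from a UAS-regulated Photinus luciferase reporter in stably transfected Drosophila Schneider cells is measured; decreased signal marks ROR gamma inhibition. Fusion expression is induced by 700 uM copper sulfate for 20 hr.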
Giardia kill – kills Giardia lamblia. Giardia lamblia trophozoite viability. activity change, % at 7.66 µM, hits read low. 0.15% of 340,000 active. AID 540267; in the data active means activity change below about -80%; inconclusive means between about -30% and that limit;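 further: parasites exposed to compound for two days anaerobically before the ATP read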
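Killing of trophozoites was scored by loss of ATP luminescence after a 48 hrs anaerobic exposure to compounds at 37 deg C, using 100 cells per well.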
MCF10A rerep – inducers of DNA re-replication in MCF 10A breast cells. MCF 10A DNA re-replication, Hoechst nuclear intensity, 48 h. Potency, µM (doses to about 46.1 µM), actives largely listed as activators. 2.9% of 350,000 active. AID 624296; further: nearly all actives have a fitted effect of over 50% in size
VP16 counter – inhibits Gal4-VP16 luciferase reporter, ROR gamma counter-screen. 3.5% of 310,000 active. Drosophila S2 Gal4-VP16 UAS-luciferase, luminescence, 20 h. Potency, µM (doses to about 53.6 µM), most hits filed as inhibitors. AID 2546;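 further: Gal4-VP16 expression switched on by copper sulfate through the metallothionein promoter; nearly all actives have a fitted effect of over 50% in size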
A number is an active result; i = inactive; ? = inconclusive; nt = not tested or not shown; [ ] = dose if it differs, or a comment. Rows were chosen to be rich in hits. Some 8.3% of all compounds tested hit in one or more screens of this group. Unless noted, the call rests on the fitted dose curve; in most records, active means well fitted curve in the direction sought with a large enough effect; inconclusive means small, poorly fitted or top-dose-only effect, or another doubt; inactive means no such curve, though single readings can be large; an effect the other way counts as inactive or inconclusive.

SMILES	SW480 rerep	BCR signal inh	RORg inh	Giardia kill	MCF10A rerep	VP16 counter
CCOc1ccc(C2C=C(c3ccc(F)cc3)Nc3ncnn32)cc1 (stereo not drawn)	i	?	13µM	i	i	?
COc1cccc2cc(C(C)N(CCCN3CCOCC3)C(=S)Nc3ccccc3C)oc12 (stereo not drawn)	i	i	?	i	i	i
CCOC(=O)N1CCN(C(=O)CSc2nc(CC)nc3c2c(=O)n(C)c(=O)n3C)CC1	?	?	i	i	i	i
O=c1[nH]c2ccc(NC(=S)NC3CCCCC3)cc2[nH]1	i	i	i	i	i	i
N#Cc1ccc(OCC(=O)NCCCn2ccnc2)cc1	i	i	nt	i	i	nt
O=C(CNC(=O)c1ccco1)N/N=C/c1cccs1	i	i	i	i	i	i
c1ccc(-c2nc(N3CCCC3)nc3ccccc23)cc1	18.4µM	i	i	i	23.1µM	i
Cc1ccnc(NC(=S)N2CCN(c3cccc(C(F)(F)F)c3)CC2)c1	i	?	0.32µM	i	?	0.56µM
COc1ccccc1C(=O)N1[C@@H](C(C)C)COc2cc(Br)ccc2S1(=O)=O	i	nt	nt	i	i	nt
C/C(=N\Nc1nc(C)cc(C)n1)c1ccc(C)o1	i	i	7.08µM	i	i	10µM
COc1cccc(N2CCN(C(=S)Nc3cccc(C)c3)CC2)c1	i	i	7.1µM	i	i	i
Cc1oc(=O)c(NC(=O)c2ccccc2)cc1C(=O)c1ccccc1	20.6µM	?	?	i	23.1µM	12.6µM
c1ccc(Cn2c(NCc3ccccn3)nc3ccccc32)cc1	i	i	10µM	i	i	i
Cc1cccc(NC(=O)NNC(=O)c2ccccn2)c1	i	i	nt	i	i	nt
CCCCOc1ccc(CSCCN)cc1Cl	i	?	1.3µM	i	?	2µM
CCOC(=O)c1c(NC(=O)/C=C/c2ccc3c(c2)OCO3)sc(C)c1C	nt	i	i	nt	nt	i
O=C(CSc1nc2ncc(Cl)cc2[nH]1)c1c[nH]c2ccccc12	i	?	i	i	23µM	i
CCOc1ccc2[nH]cc(S(=O)(=O)c3ccc(F)cc3)c(=O)c2c1	i	?	i	i	i	12.6µM
O=S(=O)(c1ccc(F)cc1)N1CCN(c2nc(-c3ccccc3)nc3cc(Cl)ccc23)CC1	nt	nt	nt	i	nt	nt
Cc1[nH]n(C(N)=S)c(=O)c1C(c1ccccc1)C(C#N)C#N (stereo not drawn)	i	?	10µM	i	i	10µM
CC(=O)Nc1scc(C)c1-c1nc2ccccc2s1	i	i	1.1µM	i	21µM	8.9µM
COC(=O)c1ccc(C(=O)OC)c(NC(=O)c2cnn3c(C(F)F)cc(-c4ccccc4)nc23)c1	nt	i	nt	nt	nt	nt
COc1cc(SC)ccc1C(=O)Nc1cccc(S(=O)(=O)NC2=NCCC2)c1	i	?	nt	i	i	nt
O=C(Nc1ccccc1N1CCCCC1)c1ccc(F)cc1	i	i	i	i	i	i
CCN(CC(=O)Nc1ccccc1OC)CC(=O)Nc1ccccc1-c1ccccc1	?	i	i	i	15µM	i
SMILES	SW480 rerep	BCR signal inh	RORg inh	Giardia kill	MCF10A rerep	VP16 counter
Cc1cccc(C)c1NC(=O)CCCSc1nc2ccccc2s1	i	i	i	i	?	i
CC(=O)N1N=C(c2ccco2)CC1c1cccs1 (stereo not drawn)	i	i	i	i	i	i
COc1ccc(N2C(=O)NC3CC2(C)Oc2ccc(Cl)cc23)cc1OC (stereo not drawn)	?	i	i	i	?	i
COCC1CCCCN1C(=O)c1ccc2nc(Cc3ccc(OC)c(OC)c3)oc2c1 (stereo not drawn)	i	?	?	i	i	i
O=C(COC(=O)c1cccc([N+](=O)[O-])c1)NCC1CCCO1 (stereo not drawn)	i	i	i	i	i	i
S=c1[nH]nc(COc2ccc(Cl)cc2)n1Cc1ccccc1	i	i	2.5µM	i	i	?
Fc1ccccc1-n1c(-c2ccc3ccccc3n2)n[nH]c1=S	?	?	1.4µM	i	i	?
CCOc1ccc(NC(=O)c2cc3cc4ccc(OC)cc4nc3o2)cc1	?	i	i	i	12µM	i
COc1ccc(-c2ccc(CCC(=O)O)n2CC(C)C)cc1	9.2µM	?	i	i	?	i
CCc1nnc(NC(=O)c2ccc(S(=O)(=O)N3CCCCCC3)cc2)s1	i	i	i	i	i	i
O=C(c1ccc(-c2ccc([N+](=O)[O-])cc2Cl)o1)N1CCOCC1	i	i	i	i	i	?
CC(C)(C)SCCNC(=O)c1ccc(CN2CCc3ccccc3C2)cc1	i	i	i	i	i	i
O=C(N/N=C/c1cc2c3c(c1O)CCCN3CCC2)c1ccccc1O	9.2µM	?	?	i	13µM	20µM
COCCCNC(=O)C(=O)NCCCOC(C)C	i	i	i	i	?	?
S=c1[nH]nc(-c2ccco2)n1/N=C/c1cccc(Cl)c1Cl	i	i	?	i	i	?
Oc1c(C(Nc2ccccn2)c2ccccn2)ccc2cccnc12 (stereo not drawn)	?	i	1.1µM	i	?	2.2µM
Cc1nc2ccccc2c(=O)n1/N=C/c1ccc2ccccc2c1O	16µM	?	i	i	i	i
Cc1ccc(-n2ncc3c(NCc4ccccc4)ncnc32)cc1Cl	nt	i	nt	nt	nt	nt
CCCNC(=S)N1CCN(C(c2ccccc2)c2ccccc2)CC1	i	i	11µM	i	i	18µM
O=C(CCCn1c(=S)[nH]c2ccsc2c1=O)NC1CCCCC1	i	i	20µM	i	i	?
CCC(NC(=S)NCc1ccc(F)cc1)c1ccc(C(C)C)cc1 (stereo not drawn)	?	?	2.8µM	i	i	4µM
COc1ccc(NC(=S)NC(=O)Cc2ccccc2)cc1	i	i	8.9µM	i	i	7.1µM
O=C(Nc1ccccc1N1CCCCC1)c1ccc(OC(F)F)cc1	i	?	i	i	13µM	i
Cc1cc(NC(=O)CSc2nc3cc(Cl)ccc3o2)no1	i	i	13µM	i	i	i
O=C1C2=CC[C@H]3C(=O)N(C4CCCCC4)C(=O)[C@@H]3[C@@H]2[C@H](O)[C@@H]2O[C@H]12	nt	nt	2µM	nt	nt	?
O=C(NC(=S)Nc1cccc(CO)c1)c1ccc(-c2ccccc2)cc1	i	?	1.58µM	i	?	2.82µM
CN(C(=O)COC(=O)Cc1c(F)cccc1Cl)c1c(N)n(Cc2ccccc2)c(=O)[nH]c1=O	i	i	nt	i	i	nt
CCOC(=O)C1C(=O)N(C(=O)c2cncc(Br)c2)CC1c1ccccc1 (stereo not drawn)	i	i	i	i	i	i
